Active and inactive are the calls of the source. How the source made its calls: active means hit-call score of the fitted dose curve at least 0.9, where 1 is the maximum; inactive means score below 0.9.
How the values were obtained:
[1] = APR_HepG2_NuclearSize_72hr: Apredica 72-hour HepG2 Assay for Nuclear Size (AID 2282925); details: high-content imaging, actives raise or lower the signal
In short: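 Nuclear size was read by high-content imaging of Hoechst 33342 stain after formaldehyde fixation. Compounds ran 72 h on HepG2 at 0.39 to 200 uM, with final DMSO 0.5% v/v. Curves fitted both directions relative to DMSO control.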

[2] = ATG_CRE_CIS: Attagene CIS-FACTORIAL HepG2 Assay for human cAMP Responsive Element (CRE) binding protein 3 (AID 2282926); details: HepG2 CRE cis-reporter, Attagene multiplexed mRNA; actives raise or lower the signal
In short: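 Cells carrying cis-regulated reporter constructs respond through their own endogenous factors. After 24 h treatment, RNA is reverse-transcribed, amplified, labelled and sized by capillary electrophoresis; up- and down-regulation are both scored against vehicle.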

[3] = target: CCAAT/enhancer-binding protein beta (Homo sapiens) (UniProt P17676); experiment: ATG_C_EBP_CIS: Attagene CIS-FACTORIAL HepG2 Assay for human CCAAT/Enhancer Binding Protein (C/EBP) beta (AID 2282927); details: HepG2 Attagene cis-factorial transcription factor reporter; actives raise or lower the signal
Sequence of CCAAT/enhancer-binding protein beta (Homo sapiens) (P17676 whole entry, looked up, the tested form may be a part): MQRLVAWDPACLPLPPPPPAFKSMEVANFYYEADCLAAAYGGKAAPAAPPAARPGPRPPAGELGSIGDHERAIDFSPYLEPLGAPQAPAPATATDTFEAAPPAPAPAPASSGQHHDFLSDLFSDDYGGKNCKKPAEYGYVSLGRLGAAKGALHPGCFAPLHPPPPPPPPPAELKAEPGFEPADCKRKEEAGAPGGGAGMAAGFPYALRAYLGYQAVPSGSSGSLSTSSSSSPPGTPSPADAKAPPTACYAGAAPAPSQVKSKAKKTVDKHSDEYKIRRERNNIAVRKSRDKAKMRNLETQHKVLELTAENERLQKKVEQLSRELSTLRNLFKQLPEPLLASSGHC
In short: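 Endogenous C/EBPb-driven reporter transcripts measured in transfected human HepG2 cells at 24 h via RT-PCR and capillary electrophoresis of labelled fragments. Activity fitted in both directions relative to DMSO baseline.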

[4] = ATG_CMV_CIS: Attagene CIS-FACTORIAL HepG2 Assay for human CMV (Internal Marker) (AID 2282928); details: HepG2 CMV promoter reporter, transcription factor profiling; actives raise or lower the signal;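 further: endpoint acts as a background internal control marker rather than a target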
In short: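 Bidirectional fits against DMSO are applied to reporter mRNA, read by RT-PCR with capillary electrophoresis, from HepG2 cells exposed 24 h. The endpoint serves as an internal CMV background marker within the cis-factorial reporter panel.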

[5] = ATG_DR4_LXR_CIS: Attagene CIS-FACTORIAL HepG2 Assay for human Liver X Receptor (LXR), DR4 submotif (AID 2282929); details: HepG2 Attagene DR4 cis-reporter, mRNA transcription; actives raise or lower the signal
In short: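 Endogenous factor activity at a DR4 cis-element is read as reporter mRNA in transiently transfected HepG2 cells. Exposure lasts 24 h; transcripts are amplified, fluorescently labelled and sized by capillary electrophoresis, with DMSO as baseline.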

[6] = target: Aryl hydrocarbon receptor (Homo sapiens) (UniProt P35869); experiment: ATG_Ahr_CIS: Attagene CIS-FACTORIAL HepG2 Assay for human Aryl Hydrocarbon Receptor (Ahr) (AID 2282930); details: HepG2 AhR cis-factorial reporter transcription; actives raise or lower the signal
Sequence of Aryl hydrocarbon receptor (Homo sapiens) (P35869 whole entry, looked up): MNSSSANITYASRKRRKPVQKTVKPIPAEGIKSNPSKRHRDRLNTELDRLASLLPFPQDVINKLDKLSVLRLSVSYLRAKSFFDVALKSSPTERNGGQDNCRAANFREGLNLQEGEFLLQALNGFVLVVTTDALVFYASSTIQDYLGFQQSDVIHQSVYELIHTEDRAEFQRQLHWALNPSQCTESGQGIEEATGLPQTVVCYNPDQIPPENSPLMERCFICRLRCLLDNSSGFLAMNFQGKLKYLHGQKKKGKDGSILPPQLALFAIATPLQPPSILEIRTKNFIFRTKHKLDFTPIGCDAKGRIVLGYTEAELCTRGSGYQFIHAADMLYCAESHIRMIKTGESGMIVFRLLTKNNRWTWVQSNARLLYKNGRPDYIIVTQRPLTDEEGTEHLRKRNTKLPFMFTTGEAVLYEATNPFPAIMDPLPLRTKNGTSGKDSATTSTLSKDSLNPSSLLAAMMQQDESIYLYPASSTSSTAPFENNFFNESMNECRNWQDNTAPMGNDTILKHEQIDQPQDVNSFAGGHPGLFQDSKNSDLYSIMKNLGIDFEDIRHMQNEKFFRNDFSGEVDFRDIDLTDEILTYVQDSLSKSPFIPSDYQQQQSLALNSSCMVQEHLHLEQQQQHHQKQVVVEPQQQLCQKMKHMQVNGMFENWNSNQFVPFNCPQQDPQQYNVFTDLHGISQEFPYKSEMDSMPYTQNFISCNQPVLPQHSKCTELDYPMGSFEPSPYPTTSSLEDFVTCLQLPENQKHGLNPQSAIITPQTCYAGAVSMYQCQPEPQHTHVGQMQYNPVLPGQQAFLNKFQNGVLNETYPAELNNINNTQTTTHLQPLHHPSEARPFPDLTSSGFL
In short: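 Reporter mRNA levels, quantified by RT-PCR and fluorescent capillary electrophoresis, reflect endogenous AhR transcriptional activity in HepG2 cells carrying transfected cis-promoter reporter constructs. Readout at 24 h post-dose; gain or loss fitted against DMSO baseline.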

[7] = ATG_AP_1_CIS: Attagene CIS-FACTORIAL HepG2 Assay for human Activator Protein 1 (AP-1) (AID 2282931); details: HepG2 Attagene cis-factorial AP-1 reporter mRNA; actives raise or lower the signal
In short: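 Fluorescence of labelled PCR fragments separated by capillary electrophoresis gives reporter mRNA levels. HepG2 with transfected cis-regulated reporter units, 24 h exposure; DMSO serves as baseline for bidirectional curve fits.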

[8] = ATG_AP_2_CIS: Attagene CIS-FACTORIAL HepG2 Assay for human Activator Protein 2 (AP-2) (AID 2282932); details: HepG2 AP-2 cis-reporter, Attagene transcription factor profiling; actives raise or lower the signal
In short: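 Endogenous transcription factor activity is reported through transfected multiplex reporter constructs in HepG2, after 24 h of compound exposure. Transcripts were quantified by RT-PCR and capillary electrophoresis of fluorescent fragments. Bidirectional fit against DMSO.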

[9] = target: Retinoic acid receptor alpha (Homo sapiens) (UniProt P10276); experiment: ATG_DR5_RAR_CIS: Attagene CIS-FACTORIAL HepG2 Assay for human Retinoic Acid Receptor Alpha (RARE), DR5 submotif (AID 2282934); details: HepG2 Attagene cis-factorial RARE DR5 reporter, mRNA; actives raise or lower the signal
Sequence of Retinoic acid receptor alpha (Homo sapiens) (P10276 whole entry, looked up): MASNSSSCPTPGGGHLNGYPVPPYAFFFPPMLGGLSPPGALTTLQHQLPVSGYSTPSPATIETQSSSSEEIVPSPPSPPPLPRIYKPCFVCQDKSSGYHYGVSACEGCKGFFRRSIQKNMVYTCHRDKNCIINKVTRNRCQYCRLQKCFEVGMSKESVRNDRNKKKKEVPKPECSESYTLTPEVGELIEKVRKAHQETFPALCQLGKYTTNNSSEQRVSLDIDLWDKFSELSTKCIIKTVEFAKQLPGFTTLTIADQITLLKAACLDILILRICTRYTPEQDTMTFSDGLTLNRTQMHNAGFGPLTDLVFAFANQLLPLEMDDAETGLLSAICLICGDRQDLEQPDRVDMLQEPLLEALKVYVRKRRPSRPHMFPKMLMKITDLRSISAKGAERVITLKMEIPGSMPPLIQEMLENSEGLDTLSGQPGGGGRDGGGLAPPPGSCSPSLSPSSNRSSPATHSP
In short: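 Reporter transcripts from a DR5-regulated unit, measured via RT-PCR plus capillary electrophoresis, reflect endogenous RAR activity in transiently transfected human HepG2 liver cells. Exposure lasted 24 h; gain or loss of signal scored against DMSO.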

[10] = target: Transcription factor E2F1 (Homo sapiens) (UniProt Q01094); experiment: ATG_E2F_CIS: Attagene CIS-FACTORIAL HepG2 Assay for human E2F Transcription Factor 1 (AID 2282935); details: HepG2 Attagene cis-reporter, E2F reporter RNA transcripts; actives raise or lower the signal
Sequence of Transcription factor E2F1 (Homo sapiens) (Q01094 whole entry, looked up): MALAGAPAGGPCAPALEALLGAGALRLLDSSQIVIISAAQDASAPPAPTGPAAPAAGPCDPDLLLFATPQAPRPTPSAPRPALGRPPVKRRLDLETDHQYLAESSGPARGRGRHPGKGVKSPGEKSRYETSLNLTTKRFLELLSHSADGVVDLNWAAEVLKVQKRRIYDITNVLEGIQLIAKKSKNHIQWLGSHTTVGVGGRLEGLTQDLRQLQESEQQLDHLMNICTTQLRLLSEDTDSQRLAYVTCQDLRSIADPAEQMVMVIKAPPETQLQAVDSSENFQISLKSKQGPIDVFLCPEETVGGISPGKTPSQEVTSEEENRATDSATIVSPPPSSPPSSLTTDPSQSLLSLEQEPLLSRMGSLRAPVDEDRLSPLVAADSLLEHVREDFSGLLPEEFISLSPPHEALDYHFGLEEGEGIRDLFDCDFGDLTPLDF
In short: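 Gain or loss of reporter transcript, fitted against DMSO, reflects E2F1-driven transcription. Transiently transfected HepG2 dosed 24 h before RNA isolation. Quantified by fluorescent RT-PCR products separated by capillary electrophoresis.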

[11] = ATG_E_Box_CIS: Attagene CIS-FACTORIAL HepG2 Assay for human Enhancer Box (E-box) (AID 2282936); details: HepG2 E-box cis-reporter transcription, actives raise or lower the signal
In short: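 E-box-driven reporter transcripts measured in transiently transfected HepG2 after 24 h exposure: RNA reverse-transcribed, PCR-amplified, fluorescently labelled, digested and resolved by capillary electrophoresis. Gain or loss relative to DMSO.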

[12] = ATG_M_61_CIS: Attagene CIS-FACTORIAL HepG2 Assay for M61 Transcription Factor (Internal Marker) (AID 2282937); details: HepG2 Attagene CIS-FACTORIAL M61 internal marker reporter; actives raise or lower the signal
In short: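 This endpoint serves as an internal background control within a multiplexed HepG2 cis-reporter panel. Cells are exposed for 24 h; reporter mRNA is amplified, fluorescently labelled and sized by capillary electrophoresis, with DMSO as negative control.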

[13] = ATG_EGR_CIS: Attagene CIS-FACTORIAL HepG2 Assay for human Early Growth Response 1 (EGR1) (AID 2282938); details: HepG2 Attagene CIS-FACTORIAL EGR reporter mRNA; actives raise or lower the signal
In short: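 HepG2, transient MRTU transfection (cis promoters), 24 h compound. RNA → RT (oligo-dT) → PCR → 6-FAM labelling → HpaI cut → CE fluorescence. Bidirectional fit, DMSO baseline.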

[14] = ATG_M_19_CIS: Attagene CIS-FACTORIAL HepG2 Assay for M19 Transcription Factor (Internal Marker) (AID 2282939); details: HepG2 Attagene CIS-FACTORIAL M19 internal marker reporter; actives raise or lower the signal
In short: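 Transfect HepG2 with MRTU reporter library → dose chemical, 24 h → isolate total RNA, reverse-transcribe with oligo(dT) → PCR, 6-FAM label, HpaI cut (2 h, 37 C) → capillary electrophoresis. Bidirectional fit vs DMSO.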

[15] = ATG_ERE_CIS: Attagene CIS-FACTORIAL HepG2 Assay for Estrogen Response Element (ERE) (AID 2282940); details: HepG2 ERE cis-reporter, Attagene RNA transcript; actives raise or lower the signal
In short: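 Transient MRTU transfection of human HepG2; cis-element promoters; 24 h dosing; total RNA → RT (oligo dT) → PCR → 6-FAM primer extension → HpaI digest → CE fluorescence. Bidirectional fit, DMSO baseline.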

[16] = ATG_Ets_CIS: Attagene CIS-FACTORIAL HepG2 Assay for human Erythroblast Transformation Specific (ETS) (AID 2282941); details: HepG2 ETS cis-reporter transcription, actives raise or lower the signal
In short: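 Endogenous transcription factor activity read as reporter mRNA via RT-PCR and capillary electrophoresis, with gain or loss fitted bidirectionally against DMSO. Human HepG2 liver cells, transiently transfected CIS reporter constructs, 24 h exposure.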

[17] = target: Hepatocyte nuclear factor 3-beta (Homo sapiens) (UniProt Q9Y261); experiment: ATG_FoxA2_CIS: Attagene CIS-FACTORIAL HepG2 Assay for human Forkhead box A2 (FOXA2) (AID 2282942); details: HepG2 cis-reporter transcription factor activity, 24 h; actives raise or lower the signal
Sequence of Hepatocyte nuclear factor 3-beta (Homo sapiens) (Q9Y261 whole entry, looked up): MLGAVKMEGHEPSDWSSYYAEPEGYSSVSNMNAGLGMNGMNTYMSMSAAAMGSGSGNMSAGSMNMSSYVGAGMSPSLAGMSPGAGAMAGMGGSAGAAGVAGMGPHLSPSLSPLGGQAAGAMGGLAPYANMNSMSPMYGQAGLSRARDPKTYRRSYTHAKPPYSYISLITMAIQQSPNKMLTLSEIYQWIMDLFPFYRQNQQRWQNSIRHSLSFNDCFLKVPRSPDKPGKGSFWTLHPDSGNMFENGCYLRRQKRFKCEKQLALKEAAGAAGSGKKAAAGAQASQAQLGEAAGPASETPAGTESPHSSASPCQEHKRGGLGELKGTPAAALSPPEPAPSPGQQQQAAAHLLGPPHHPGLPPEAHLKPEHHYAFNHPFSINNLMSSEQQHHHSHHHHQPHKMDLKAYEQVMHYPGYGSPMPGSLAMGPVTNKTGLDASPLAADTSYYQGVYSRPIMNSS
In short: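 Cells: HepG2, transient multiplex reporter transfection. Exposure 24 h. Detection: reporter-specific RT-PCR, fluorescent labelling, restriction digest, capillary electrophoresis. Analysis: bidirectional curve fit, DMSO as negative control.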

[18] = ATG_FoxO_CIS: Attagene CIS-FACTORIAL HepG2 Assay for human Forkhead box O (FoxO) (AID 2282943); details: HepG2 Attagene cis-reporter, FoxO element, mRNA; actives raise or lower the signal
In short: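 Endogenous transcription factor activity read from multiplexed cis-promoter reporter transcripts in transiently transfected HepG2, 24 h after dosing. Reporter RNA measured via RT-PCR plus capillary electrophoresis of FAM-labeled products; gain or loss relative to DMSO.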

[19] = ATG_GATA_CIS: Attagene CIS-FACTORIAL HepG2 Assay for human GATA Binding Protein (AID 2282944); details: HepG2 GATA cis-element reporter, Attagene multiplex mRNA; actives raise or lower the signal
In short: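 Transient MRTU transfection, HepG2, 24 h compound exposure. Total RNA → oligo(dT) RT → PCR → 6-FAM primer extension → HpaI cut → CE. Bidirectional fit vs DMSO.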

[20] = ATG_BRE_CIS: Attagene CIS-FACTORIAL HepG2 Assay for human Bone Morphogenetic Protein (BMP) Response Element (BRE) (AID 2282933); details: HepG2 BMP response element reporter, Attagene transcription factor profiling; actives raise or lower the signal
In short: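 Transient MRTU transfection of human HepG2 liver cells; 24 h compound treatment; total RNA isolated, reverse-transcribed, PCR-amplified, 6-FAM labelled, HpaI-cut, capillary electrophoresis. DMSO = negative control/baseline, bidirectional fit.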

Measured: AC50

Nc1ccc(S(=O)(=O)c2ccc(N)cc2)cc1
active: [15] 100 µM
not listed: [20]
inactive: all other assays above

C[Si]1(C)O[Si](C)(C)O[Si](C)(C)O[Si](C)(C)O1
active: [5] 49.6 µM | [15] 27.2 µM
not listed: [8] | [9]
inactive: all other assays above

O=C(O)Cc1ccccc1Nc1c(Cl)cccc1Cl
active: [5] 68.7 µM | [6] 67.3 µM | [11] 176 µM
not listed: [8] | [9]
inactive: all other assays above

COCCOC[C@H](CC1(C(=O)NC2CCC(C(=O)O)CC2)CCCC1)C(=O)Oc1ccc2c(c1)CCC2 (some centres undefined)
not listed: [8] | [20]
inactive: all other assays above

Cc1ccc(C(C)C)c(O)c1
not listed: [8]
inactive: all other assays above

CNC(=O)[C@H]1O[C@@H](n2cnc3c(NCc4cc(Cl)ccc4OCc4cc(C)no4)ncnc32)[C@H](O)[C@@H]1N
not listed: [8] | [9]
inactive: all other assays above

Cc1ccc(N(C)C)cc1
not listed: [20]
inactive: all other assays above

Clc1cc(Cl)c(Cl)cc1Cl
inactive: all assays above
